# Data from PubChem BioAssay AID588342 (National Center for Advancing Translational Sciences (NCATS), 2011).
# The whole screen tested about 360,000 compounds, of which about 25,000 (6.9%) were called active. Another 9% or so got no clear call; they are omitted. The call rests on the fitted dose curve; in most records, active means well fitted inhibition curve with a large enough effect; inconclusive means small, poorly fitted or top-dose-only effect; inactive means flat fitted curve, though single readings scatter. Only a selection was taken, and actives are over-represented in it overall.
# Target: Luciferin 4-monooxygenase (Photinus pyralis) (UniProt P08659)
# Assay: qHTS profiling assay for firefly luciferase inhibitor/activator using purifed enzyme and Km concentrations of substrates (counterscreen for miR-21 project); further: nearly all actives have a fitted effect of over 55% in size;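 on activity change, negative = inhibition: plate controls were vehicle for no effect and reference inhibitor for full effect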
# Conditions: purified FLuc, luminescence inhibition; series mostly up to 57.5 µM; activity change, negative = inhibition: at the top concentration
# How it was run: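 Purified P. pyralis luciferase (10nM final) with 10uM D-luciferin and 10uM ATP (Km levels) in 50mM Tris acetate pH 7.5, 10mM Mg acetate, 0.01% Tween-20, 0.05% BSA; qHTS 6-point titration, ~60 µM downward; luminescence read.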
# Potency means the concentration at half of the fitted maximal effect.
# Chain of Luciferin 4-monooxygenase (Photinus pyralis) (P08659 whole entry, looked up): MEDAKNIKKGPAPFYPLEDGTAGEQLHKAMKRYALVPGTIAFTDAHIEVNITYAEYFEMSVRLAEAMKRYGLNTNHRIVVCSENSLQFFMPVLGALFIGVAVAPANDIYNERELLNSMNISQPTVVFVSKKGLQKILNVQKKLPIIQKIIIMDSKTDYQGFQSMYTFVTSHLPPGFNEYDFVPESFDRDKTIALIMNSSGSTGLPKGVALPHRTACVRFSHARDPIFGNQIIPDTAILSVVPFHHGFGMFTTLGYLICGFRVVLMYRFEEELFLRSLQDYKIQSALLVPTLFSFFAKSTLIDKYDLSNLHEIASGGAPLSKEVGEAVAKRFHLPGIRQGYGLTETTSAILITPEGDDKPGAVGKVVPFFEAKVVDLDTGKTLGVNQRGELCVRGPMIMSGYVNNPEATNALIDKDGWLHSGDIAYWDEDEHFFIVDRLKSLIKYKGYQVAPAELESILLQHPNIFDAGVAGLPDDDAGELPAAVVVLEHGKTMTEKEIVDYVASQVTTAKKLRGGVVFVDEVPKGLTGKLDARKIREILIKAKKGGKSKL
SMILES,"activity change, negative = inhibition",Potency
Cc1nn(Cc2ccccc2)c(C)c1C(=O)NCCCN1CCCC1=O,-2.49% (inactive),–
Cc1ccc2c(c1)N(C(=O)CCC(=O)N1CCc3ccccc3C1)CCO2,-15.1% (inactive),–
O=C(Nc1ccccc1Cl)c1ccc2nsnc2c1,–,19 µM (active)
CC(C)(C)c1ccc(NC(=O)NCc2ccco2)cc1,–,23.9 µM (active)
O=c1[nH]c2cccnc2n1-c1ccc([N+](=O)[O-])cc1,-0.226% (inactive),–
COc1ccc(C2C(=O)N(C3CCCCC3)CC(=O)N2Cc2ccccc2Cl)cc1OC (stereo not drawn),-7.49% (inactive),–
Cc1ccc(Cl)cc1N(C)C(=O)C1CCCN(c2ncnc3onc(-c4ccc(F)cc4)c23)C1 (stereo not drawn),2.19% (inactive),–
Cc1ccc(-c2nn(-c3ccccc3)cc2C(=O)Nc2cccc(S(=O)(=O)N3CCOCC3)c2)cc1,-3.14% (inactive),–
CSc1nnc(-c2ccc(C(F)(F)F)cn2)o1,-12.7% (inactive),–
Cc1ccc(C2(C)NC(=O)N(CC(=O)Nc3ccccc3C(=O)N3CCCCC3)C2=O)cc1 (stereo not drawn),0.472% (inactive),–
COc1ccc(CCN(C(=O)COc2ccccc2)c2nc(-c3ccccc3)cs2)cc1OC,0.0185% (inactive),–
CC(=O)c1ccc(N2CCN(C3C(=O)c4ccccc4N3C(C)=O)CC2)cc1 (stereo not drawn),-11.4% (inactive),–
COc1ccc(-c2nc3ccccc3o2)cc1NC(=O)c1cc([N+](=O)[O-])ccc1N1CCOCC1,3.15% (inactive),–
O=C(Cn1c(=O)n(Cc2cccs2)c(=O)c2cccnc21)Nc1ccc(F)cc1,-12.1% (inactive),–
O=C(CSc1nnc(-c2ccccc2F)o1)Nc1cccc(C(F)(F)F)c1,-12.9% (inactive),–
COc1cc(/C=C2/C(=O)NN(c3cccc(Cl)c3)C2=O)cc(Br)c1O,–,30.1 µM (active)
CCc1cc2c(-c3ccccc3)cc(=O)oc2c2c1OCN(Cc1ccc(C)cc1)C2,-2.21% (inactive),–
COc1ccc(OC)c(NC(=O)c2cnn(-c3ccccc3Cl)c2NC(=O)c2ccco2)c1,5.56% (inactive),–
CCc1ccccc1NS(=O)(=O)c1ccc2nc(-c3ccccc3)[nH]c2c1,-4.06% (inactive),–
O=C(NCCNc1ccc([N+](=O)[O-])cc1Cl)c1ccccc1F,-29% (inactive),–
COc1cc(C(=O)Nc2ncccc2C)ccc1OCC(=O)N1CCOCC1,3.05% (inactive),–
CCOc1ccc(-n2c(SCC(N)=O)nnc2-c2ccco2)cc1,-0.757% (inactive),–
Cc1cn(C)c(CC(=O)NCc2ccccc2)c1C(=O)O,-0.767% (inactive),–
CS(=O)(=O)c1ccc(-c2nnc(NC(=O)c3ccc4c(c3)OCCO4)o2)cc1,-2.9% (inactive),–
COc1ccc(/C=C/C(=O)c2ccc(NS(=O)(=O)c3ccc(C)cc3)cc2)cc1O,–,6.01 µM (active)
Nc1ccc(N=Nc2ccccc2Cl)c(N)n1,–,6.01 µM (active)

SMILES,"activity change, negative = inhibition",Potency
Cc1nnc(C)n1/N=C/c1ccc(C(C)C)cc1,-14.6% (inactive),–
Cc1nn(-c2ccc(F)cc2)c(-n2cccc2)c1C(=O)N1CCN(c2ccccc2)CC1,4.26% (inactive),–
O=C(NC1CCCC1)C(NS(=O)(=O)c1ccc(Br)s1)c1ccccc1 (stereo not drawn),-0.902% (inactive),–
CCN1CCN(Cc2c(O)ccc3oc(C)c(C(=O)Nc4ccc(C)cc4C)c23)CC1,5.5% (inactive),–
O=C(NCCCN1CCOCC1)c1cc(-c2cccc(O)c2)on1,-19% (inactive),–
COc1ccc(C(=O)NC(Cc2ccc(OC(=O)c3ccc(OC)cc3)cc2)C(=O)O)cc1 (stereo not drawn),–,12 µM (active)
CC(C)(C)c1ccc(SCCc2ccncc2)cc1,–,26.9 µM (active)
CC(C)C(=O)Nc1ccc(C(=O)NNC(=O)c2cccs2)cc1,-12.4% (inactive),–
Cc1cccc(-n2cnc(C(=O)Nc3cccnc3)c2)n1,–,10.7 µM (active)
O=C(Nc1ccccc1)Nc1ccccc1C(=O)NCc1ccco1,–,15.1 µM (active)
O=C(CN1CCN(c2ccc(O)cc2)CC1)Nc1ccc(-c2ccccc2)cc1,2.93% (inactive),–
COc1cc(/C=N/NC(=O)c2cc(C)n(-c3ccc(F)cc3)c2C)cc(OC)c1O,–,15.1 µM (active)
CCCc1nc2c(C)cc(-c3nc4ccccc4n3C)cc2n1Cc1ccc(-c2ccccc2C(=O)O)cc1,–,13.5 µM (active)
O=c1cc(COc2cccc(C(F)(F)F)c2)nc2sc3c(n12)CCCC3,4.49% (inactive),–
Cc1ccc(C)c(N2CCN(C(=O)CCc3nc4ccccc4[nH]3)CC2)c1,0.47% (inactive),–
Cc1ccc(Cn2c(=O)n(CCCC(=O)NCc3ccccc3Cl)c(=O)c3ccccc32)cc1,3.41% (inactive),–
c1ccc2[nH]c(-c3nc4ccccc4[nH]3)nc2c1,–,2.13 µM (active)
COCCn1c(C)cc(C(=O)COC(=O)CNC(=O)c2ccco2)c1C,-9.9% (inactive),–
O=C(COc1ccc(Cl)cc1)Nc1ccccc1OCc1cc(=O)n2ccccc2n1,-16.9% (inactive),–
CCOc1ccc(NC(=O)CN(Cc2ccccc2)S(=O)(=O)c2ccc(Cl)cc2)cc1,-5.84% (inactive),–
COC(=O)[C@@H](NC(=O)Nc1cc(Cl)ccc1C)C(C)C,-4.44% (inactive),–
O=C(NCC(=O)N(Cc1cccs1)C(C(=O)NC1CCCCC1)c1ccco1)c1cccs1 (stereo not drawn),0.0391% (inactive),–
COc1ccc(Nc2ncnc3ccc(Br)cc23)c(OC)c1,–,26.9 µM (active)
COc1ccc2cc(CCl)c(Cl)nc2c1,-20.6% (inactive),–
COc1ccc2c(c1OC)C(=O)N(c1ncn[nH]1)C2,1.33% (inactive),–
CCOC(=O)CNC(=O)c1nn(-c2cccc(OC)c2)c(=O)c2ccccc12,-18.1% (inactive),–

SMILES,"activity change, negative = inhibition",Potency
COc1ccc(S(=O)(=O)NCC(c2ccc(N(C)C)cc2)N2CCc3ccccc32)cc1OC (stereo not drawn),-2.31% (inactive),–
O=C(O)CCC(=O)Nc1ccc(OCC2CCCO2)cc1 (stereo not drawn),-11.2% (inactive),–
Cc1nc(Cl)c(C#N)c2c1CCCC2,-0.445% (inactive),–
COc1ccc(CCNC(=O)Cn2c(=O)cc(C(F)(F)F)c3c(C)nn(C)c32)c(OC)c1,7.08% (inactive),–
COc1ccc(-n2c(=O)c3ccccc3n(Cc3ccccc3Cl)c2=O)cc1,-3.28% (inactive),–
Cc1ccc(Cn2c(CNC(=O)Cc3cccc(C)c3)nc3cccnc32)cc1,5.86% (inactive),–
CC(C#N)(NC(=O)CN1CCN(S(=O)(=O)c2cc(C(F)(F)F)ccc2Cl)CC1)C1CC1 (stereo not drawn),0.354% (inactive),–
COc1ccc(NC(=O)CSC2=Nc3ccccc3C3=NC(CC(=O)NCc4ccccc4OC)C(=O)N23)cc1Cl (stereo not drawn),4.79% (inactive),–
CCCOc1ccc(-c2nc(N)n[nH]2)cc1,–,13.5 µM (active)
O=C(NC(Cc1ccccc1)C(=O)N1CCCC(C(F)(F)F)C1)c1ccccc1 (stereo not drawn),-0.559% (inactive),–
O=C(CCS(=O)(=O)c1ccc2c(c1)NC(=O)CO2)Nc1cccc(C(F)(F)F)c1,-2.12% (inactive),–
CN(C(=O)CSc1nnc(C2CC2)n1C)C1CCCc2ccccc21 (stereo not drawn),1.86% (inactive),–
COc1ccc2c(c1)CCc1cn3ncc(C#N)c3nc1-2,3.08% (inactive),–
Cc1nnc(C)n1-c1ccc(C(=O)Nc2cccc(Br)c2)cc1,-0.53% (inactive),–
FC(F)(F)C1CCCN(c2nsc3ccccc23)C1 (stereo not drawn),–,9.53 µM (active)
CC(=O)Nc1ccccc1Sc1ccc2c3c(cccc13)C(=O)N(c1ccc(C)cc1)C2=O,0.663% (inactive),–
Cc1ccc(C2c3[nH]c4ccccc4c3CCN2C(=O)c2cccc(C)c2)cc1 (stereo not drawn),-0.203% (inactive),–
O=C(c1ccc(Cl)c([N+](=O)[O-])c1)N1CCN(c2ccccc2)CC1,2.27% (inactive),–
O=C(Nc1ccccc1)c1ccc2c(c1)OCO2,–,12 µM (active)
COC(=O)c1cc(NC2c3ccccc3C(=O)N2c2ccc(Cl)cn2)cc(C(=O)OC)c1 (stereo not drawn),–,6.01 µM (active)
C/C(=N\Nc1ncc(Cl)cc1Cl)c1ccc(S(=O)(=O)NCc2ccco2)cc1,–,16.9 µM (active)
CCOC(=O)c1scc(-c2ccc(C)cc2)c1S(=O)(=O)Nc1cc(C)ccc1C,-14.5% (inactive),–
O=C(CCN1C(=O)/C(=C/c2cccs2)SC1=S)NNC(=O)c1cccc(O)c1,-7.67% (inactive),–
O=C1C=C(NCCNc2c(F)c(F)c(CO)c(F)c2F)CCC1,1.96% (inactive),–
Cc1ccnc(N2C(=O)c3ccc([N+](=O)[O-])cc3C2=O)c1,-0.44% (inactive),–
COc1ccc(CCNc2ncnc3onc(-c4ccc(Cl)cc4)c23)c(OC)c1,0.978% (inactive),–

SMILES,"activity change, negative = inhibition",Potency
COc1ccccc1N(CC(=O)N/N=C(\C)c1ccccc1O)S(=O)(=O)c1ccc(C)cc1,3.81% (inactive),–
Cn1ccnc1SCC(=O)Nc1ccc2c(c1)OCCO2,–,23.9 µM (active)
NS(=O)(=O)c1ccc(-c2ccc(/C=C3\SC(=O)NC3=O)o2)cc1,–,13.5 µM (active)
COc1ccccc1C1C(C(=O)N2CCCCC2)=C(C)Nc2nc3ccccc3n21 (stereo not drawn),1.67% (inactive),–
CS(=O)(=O)c1ccc(C(=O)OCC(=O)NNC(=O)COc2ccc(Cl)cc2)cc1,3.41% (inactive),–
O=C(CSc1nnc(N2CCOCC2)n1-c1cccc(F)c1)N1CCN(c2ccccn2)CC1,1.86% (inactive),–
O=C(NCCCO)c1nn(-c2ccc(Cl)cc2)nc1CO,-18.3% (inactive),–
O=C(O)c1c(CNCc2cccc(F)c2)c2ccccc2n1Cc1ccccc1,-11.7% (inactive),–
O=C(Nc1ccccc1Cl)N1CCC(CN2CCCC2)CC1,-1.17% (inactive),–
COc1ccc(C)cc1S(=O)(=O)Nc1cc2c3c(c1)CCC(=O)N3CCC2,0.954% (inactive),–
CC1CCCCC1NC(=O)NC(=O)COC(=O)C1=NN(c2ccccc2)C(=O)CC1 (stereo not drawn),5.26% (inactive),–
COc1cc(Nc2nc3ccc(Cl)cc3n3cnnc23)cc(OC)c1OC,-3.86% (inactive),–
CCC1CCCCN1C(=O)Nc1cccc(NC(=O)N2CCCCC2CC)c1 (stereo not drawn),-7.69% (inactive),–
Cc1ccc2nc(N3CCN(c4cccc(Cl)c4)CC3)c3nnnn3c2c1,-5.21% (inactive),–
Cc1ccc(NC(=O)Cn2cnc3nc4c(cc3c2=O)CCCC4)cc1Cl,2.34% (inactive),–
O=C(Nc1ccccc1)C1CCN(C(=O)c2ccc(Br)cc2)CC1,3.48% (inactive),–
CCCCN(C)CCCNC(=O)CN1N=C(c2ccc(OC)cc2)CCC1=O,2.79% (inactive),–
COc1cccc(Nc2nnc(SCC(=O)N3CC(C)OC(C)C3)s2)c1 (stereo not drawn),–,21.3 µM (active)
O=C(Nc1ccc(C(=O)OCc2cc(=O)n3nc(C4CC4)sc3n2)cc1)c1ccc(F)cc1,-0.0489% (inactive),–
O=S(=O)(Nc1cccc(-c2ccc(N3CCOCC3)nn2)c1)c1ccc(Cl)c(Cl)c1,–,5.36 µM (active)
CCOC(=O)C1=C(c2ccccc2)Nc2ncnn2C1c1ccc(Cl)cc1 (stereo not drawn),-10% (inactive),–
CCOC(=O)CSc1nnc(NC(=O)c2cccc(S(=O)(=O)N3CCCC3)c2)s1,–,23.9 µM (active)
O=C1/C(=C/c2ccc(F)cc2)SC(=S)N1CCCC(=O)N1CCCCC1CCO (stereo not drawn),-5.92% (inactive),–
S=C(c1ccccc1)N1CCCC1,-0.387% (inactive),–
CCn1c(C)c(C)c2cc(C(=O)NCCc3cc(OC)ccc3OC)ccc21,-18.4% (inactive),–
